Source: PubChem (several laboratories)
EP2 antag – human EP2 receptor antagonists, primary screen, TR-FRET cAMP, C6 glioma cells; 0.52% of 260,000 active; AID 1422, 2008; C6 glioma cells expressing human EP2; cells stimulated with saturating PGE2; inhibition, % at 25 µM; Prostaglandin E2 receptor EP2 subtype (Homo sapiens), P43116;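 active = percent inhibition above 40 after rounding to a whole number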;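 also: rat C6 glioma host cells with rolipram phosphodiesterase inhibitor present; the protocol text gives 20 µM as final concentration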
Target sequence (P43116 whole entry, looked up): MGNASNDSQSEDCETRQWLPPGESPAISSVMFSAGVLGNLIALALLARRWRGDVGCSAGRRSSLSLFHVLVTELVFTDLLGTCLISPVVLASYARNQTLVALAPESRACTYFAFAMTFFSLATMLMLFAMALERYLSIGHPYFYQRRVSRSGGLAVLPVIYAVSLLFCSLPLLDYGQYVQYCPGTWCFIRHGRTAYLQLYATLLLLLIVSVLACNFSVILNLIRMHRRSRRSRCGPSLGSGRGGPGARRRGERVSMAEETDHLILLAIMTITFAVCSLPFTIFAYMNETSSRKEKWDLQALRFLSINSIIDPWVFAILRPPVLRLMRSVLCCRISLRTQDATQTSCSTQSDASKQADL
CHT inh – inhibitors of human choline transporter CHT; High affinity choline transporter 1 (Homo sapiens), Q9GZV3; CHT-expressing cells, membrane potential dye, choline response; active compounds read low; B-score at 10 µM; 0.86% of 310,000 active; AID 488975, 2010;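 active = B-score over 3 SD under the library average, and starting fluorescence ratio not unusually high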;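 also: choline stimulus applied at its EC90 after an EC20 pre-addition; B-score computed on integrated fluorescence ratio after choline addition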
EP2 mod – EP2 receptor modulators, cAMP readout, primary screen, cell-based, HTRF cAMP, PGE2 stimulation; induction, % at 25 µM; AID 940, 2007; EP2-expressing cells, cAMP HTRF FRET, PGE2 co-stimulation; 0.83% of 260,000 active;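 active = compounds whose cAMP rise, as percent of the full-agonist control response, exceeds 60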;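 also: rat C6 glioma line stably carrying human EP2 under a CMV promoter; the protocol text gives 20 µM as final concentration; 100% = response of wells given 1 µM PGE2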
CHT PAM – CHT positive allosteric modulators, primary screen, cell-based, membrane potential dye, choline EC20; High affinity choline transporter 1 (Homo sapiens), Q9GZV3; CHT-expressing cells; active compounds read high; LV-AA mutant CHT in HEK293 cells; B-score at 10 µM; 0.49% of 310,000 active; AID 488977, 2010;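 active = initial fluorescence not abnormally high and integrated response B-score, plate-corrected, over 3 SD above library mean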
CHT act confirm – CHT activators, confirmation, cell-based, membrane potential dye, duplicate; shares compounds with CHT PAM; CHT-expressing cells, membrane potential dye fluorescence (FDSS); % of choline EC20–EC90 response window; HEK293 expressing CHT LV-AA mutant; choline added at its EC20; activation, % at 10 µM; 91% of 2,500 active; AID 504833, 2011;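 active = primary screen active, with duplicate mean activation above negative control mean plus 3 SD, cut at about 11% in these data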
HEK293 MP dye – membrane potential response in parental HEK293 cells, counter-screen for CHT activator project, cell-based, membrane potential dye; shares compounds with CHT PAM; membrane potential dye fluorescence (FDSS); measured after EC20 choline addition; ratio readout change at 10 µM, hits read low; 62% of 2,500 active; AID 623908, 2012;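 active = duplicate-averaged ratio beyond 3 SD from buffer wells, up or down, though filed actives are nearly all decreases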
Numbers without * were called inactive. This is a sample that favours compounds with a hit; in the whole collection about 2% have one here.

CCN(CC)CCCNC(=O)c1cc2c(=O)n(C)c3ccccc3c2n1C was read as EP2 antag 4, CHT inh inactive, EP2 mod -14, CHT PAM 6.7*, CHT act confirm 49* and HEK293 MP dye -23*.
Screening N=c1c2c(n(Cc3ccc(Cl)cc3)c3c1CCC3)CCC2 returned EP2 antag 7, CHT inh inactive, EP2 mod 6, CHT PAM 8.1*, CHT act confirm 51* and HEK293 MP dye -42*.
For Cc1oc(C(C)(C)C)cc1C(=O)Nc1cccc(/C=C/C(=O)O)c1 the results were EP2 antag 16, CHT inh inactive, EP2 mod -15 and CHT PAM inactive.
Screening Cc1ccc2[nH]c(=O)c(C(c3nnnn3C(C)(C)C)N(Cc3ccco3)CC3CCCO3)cc2c1 (stereo unspecified) returned EP2 antag 9, CHT inh inactive, EP2 mod 13 and CHT PAM inactive.
`COc1ccc(-n2c(-c3ccc(Cl)cc3)c[n+]3c2CCCCC3)cc1` gave EP2 antag 3, CHT inh inactive, EP2 mod -18, CHT PAM 12*, CHT act confirm 44* and HEK293 MP dye inactive.
For N#CC1(Cc2ccc([N+](=O)[O-])cc2)c2ccccc2C=CN1C(=O)c1ccccc1 (stereo unspecified) the results were EP2 antag 12, CHT inh inactive, EP2 mod 21, CHT PAM inactive, CHT act confirm 27* and HEK293 MP dye inactive.
COc1ccc(C(=O)CC(=O)c2ccc(C(C)(C)C)cc2)cc1 was read as EP2 antag 11 and EP2 mod 30.
For CCn1ncc(Br)c1C(=O)Nc1sc2c(c1C(=O)OC)CCC2 the results were EP2 antag 39, CHT inh inactive and CHT PAM inactive.
Screening CCOC(=O)c1sc(NC(=O)c2c(OC)cccc2OC)nc1C returned EP2 antag 21, CHT inh inactive, EP2 mod -6 and CHT PAM inactive.
`CCOC(=O)N1CCC(NC(=O)c2cc3c(=O)n(C)c4ccccc4c3n2C)CC1` gave EP2 antag 3, CHT inh inactive, EP2 mod 1 and CHT PAM inactive.
`O=C(Nc1ccccc1N1CCOCC1)c1cccc([N+](=O)[O-])c1` gave EP2 antag 10, CHT inh inactive, EP2 mod 2 and CHT PAM inactive.
Screening CC(C)(C)n1nnnc1C(c1cccnc1)N1CCN(c2cccc(C(F)(F)F)c2)CC1 (stereo unspecified) returned EP2 antag 7, CHT inh inactive, EP2 mod 17, CHT PAM 7.8*, CHT act confirm 21* and HEK293 MP dye inactive.
For CC(Sc1ccc(Cl)cc1)C(=O)Nc1ccccc1-c1ccccc1 (stereo unspecified) the results were EP2 antag 6, CHT inh inactive, EP2 mod 40, CHT PAM 7*, CHT act confirm 35* and HEK293 MP dye inactive.
Screening Cc1cc(Cn2ccnc2)c(C)cc1Cn1ccnc1 returned EP2 antag 6, CHT inh inactive, EP2 mod -3, CHT PAM inactive, CHT act confirm 45* and HEK293 MP dye -41*.
`CCc1ccc(/C=C/c2c([N+](=O)[O-])c(=O)n(C)c(=O)n2C)cc1` gave CHT inh inactive and CHT PAM inactive.
CCOC(=O)N1CC=C2C(C#N)=C(N)C(C#N)(C#N)C(C)C2C1 (stereo unspecified) was read as EP2 antag 8 and EP2 mod -19.
CN(C)c1ccc(/C=N/NC(=O)c2ccc(CN3CCOCC3)cc2)cc1Br was read as EP2 antag 0, CHT inh inactive, EP2 mod -31 and CHT PAM inactive.
For Cc1ccc2c(c1)N(S(=O)(=O)c1ccc(CN3C(=O)c4cccnc4C3=O)cc1)CCO2 the results were CHT inh inactive and CHT PAM inactive.
`COc1ccc(CCN2C(=O)c3ccccc3NC2c2cc(Cl)c(O)c(OC)c2)cc1` (stereo unspecified) gave CHT inh inactive, CHT PAM 8.3*, CHT act confirm 24* and HEK293 MP dye inactive.
COc1ccc(OC)c(CNc2nc3ccccc3n2CCN2CCCCC2)c1 was read as EP2 antag 7, CHT inh inactive, EP2 mod -20, CHT PAM inactive, CHT act confirm 34* and HEK293 MP dye inactive.
For Cn1c(N/N=C/c2c[nH]c3ccccc23)nc2ccccc21 the results were EP2 antag 16, CHT inh inactive, EP2 mod -30, CHT PAM inactive, CHT act confirm 33* and HEK293 MP dye -59*.
For Cc1cc(C)cc(OCC(=O)NCc2ccco2)c1 the results were EP2 antag 8 and EP2 mod -106.
Screening CCOc1ccccc1NC(=O)C1C2CCC(O2)C1C(=O)O (stereo unspecified) returned CHT inh inactive and CHT PAM inactive.
Screening Cc1ccc2c(n1)sc1c(N)ncnc12 returned EP2 antag 11, CHT inh inactive, EP2 mod 21, CHT PAM 8.3*, CHT act confirm 53* and HEK293 MP dye -32*.
For Cn1ccnc1C1(O)CCN(C(=O)C2CCCCC2)CC1 the results were EP2 antag 4 and EP2 mod -11.
`COc1ccc(CCn2c(SCCN3CCCCC3)nc3ccccc3c2=O)cc1OC` gave EP2 antag 2, CHT inh inactive, EP2 mod 10, CHT PAM 7.4*, CHT act confirm 56* and HEK293 MP dye -60*.
Screening CCCCCCn1c(CN2CCN(Cc3ccccc3)CC2)nc2c1c(=O)n(C)c(=O)n2C returned EP2 antag 6, CHT inh inactive, EP2 mod 10, CHT PAM inactive, CHT act confirm 24* and HEK293 MP dye inactive.
`CCn1c(SCC(=O)Nc2cc(C)on2)nc2sc3c(c2c1=O)CCCC3` gave CHT inh inactive, EP2 mod 9 and CHT PAM inactive.
For O=[N+]([O-])c1ccc2nc(-c3cccnc3)[nH]c2c1 the results were CHT inh inactive, CHT PAM inactive, CHT act confirm 52* and HEK293 MP dye -54*.
